Assay outcomes from PubChem.
FECH inh: inhibitors of human ferrochelatase | AID 1671448 | purified FECH, Ni-mesoporphyrin absorbance 550 nm | calls only at 10 µM (by protocol) | 20,000 tested, 3.3% active;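 active = enzyme reaction rate more than 3 SD below the solvent-only control wells on the same plate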;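 note: lower slope than DMSO wells means FECH inhibition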
Each line names hits and unclear results; the compound was inactive in the other large screens. Many of the other results were omitted from the sample, so hits are more common in it than they were.

Cc1ccc(CN2CCCN(Cc3ccccc3C)S2(=O)=O)cc1	none
COc1cccc(CC(C)NCCN(C)S(C)(=O)=O)c1 (configuration not stated)	none
COc1cccc(CC(C)NCC(=O)NC(C)C)c1 (configuration not stated)	none
O=S1(=O)N(Cc2ccc(Cl)cc2)CCCN1Cc1ccccc1Cl	FECH inh active
Cc1ccc(C)c(CN2CCCN(Cc3ccccc3)S2(=O)=O)c1	none
